Rows were chosen to be rich in hits. Some 4.1% of all compounds tested hit in one or more screens of this group.
DAX1 inh-1 – DAX1 (NR0B1) inhibitors, primary screen, cell-based, HEK293, Gal4-DAX1, luciferase luminescence; Nuclear receptor subfamily 0 group B member 1 (Homo sapiens), P51843; inhibition, % at 6.75 µM; 340,000 tested, 0.99% active; AID 504766, 2011; HEK293 Gal4-DAX1 luciferase reporter;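 active = inhibition above the mean over all tested compounds plus 3 SD, cut at about 4.2% in these data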;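 note: 0% = DAX1-transfected cells with DMSO and 100% = empty-vector control cells with DMSO; inhibition shows as a rise in luminescence from relieved DAX1 repression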
Target sequence (P51843 207-470 limits assumed): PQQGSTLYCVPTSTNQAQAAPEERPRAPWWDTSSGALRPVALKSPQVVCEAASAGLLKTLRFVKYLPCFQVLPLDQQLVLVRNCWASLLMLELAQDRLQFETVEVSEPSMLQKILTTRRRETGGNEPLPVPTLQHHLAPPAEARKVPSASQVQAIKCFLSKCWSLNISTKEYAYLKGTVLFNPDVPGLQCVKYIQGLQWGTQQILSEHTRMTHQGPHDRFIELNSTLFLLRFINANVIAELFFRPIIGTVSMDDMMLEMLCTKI
hgDAF12 agonist – H. glycines DAF-12 receptor agonists, primary screen, cell-based, luminescence, HEK293, GAL4 fusion, UAS-luciferase. 370,000 tested, 1.8% active. HEK293 GAL4-hgDAF12 UAS-luciferase reporter, agonist luminescence; normalized to butyrate control. Nuclear hormone receptor DAF-12 (Heterodera glycines), GAL4 fusion. activation, % at 6.8 µM;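 active = activation above a cutoff set at the mean of all screened compounds plus 3 SD, cut at about 10% in these data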;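 note: 0% = DMSO wells and 100% = sodium butyrate wells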
hcDAF-12 act – H. contortus DAF-12 nuclear receptor activators, primary screen, cell-based, luminescence, HEK293, lit1-tk-luc reporter. activation, % at 6.8 µM. 370,000 tested, 1.4% active. HEK293 hcDAF-12 lit1-tk-luc reporter; 0% DMSO, 100% Δ7-dafachronic acid;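 active = activation above the mean of all tested compounds plus 3 SD, cut at about 5.5% in these data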;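 note: 100% = response to 3 µM Δ7-dafachronic acid high control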
DAX1 inh-2 – DAX1 (NR0B1) inhibitors on StAR promoter, primary screen, cell-based, luminescence, SF-1 (NR5A1), full-length DAX-1. AID 652010, 2013. inhibition, % at 6.8 µM. 370,000 tested, 1.1% active. HEK293T StAR-luciferase reporter, SF-1/DAX-1 repression relief;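 active = inhibition above the mean over all tested compounds plus 3 SD, cut at about 3.6% in these data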;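 note: 0% = DAX-1 cells with DMSO and 100% = cells lacking DAX-1 with DMSO; higher inhibition means more luminescence from relief of DAX-1 repression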
ssDAF12 agonist – S. stercoralis DAF-12 nuclear receptor activators, primary screen, cell-based, luminescence, HEK293, GRIP1 co-expression, lit1-tk-luc | Nuclear hormone receptor DAF-12 (Strongyloides stercoralis) | HEK293 ssDAF-12/GRIP1 lit1-tk-luc reporter; % of 3 µM dafachronic acid response | activation, % at 6.8 µM | 370,000 tested, 1% active;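 active = activation above the mean over all tested compounds plus 3 SD, cut at about 0.9% in these data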;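 note: 0% = DMSO-only wells and 100% = 3 µM delta7-dafachronic acid wells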
Active calls of the source: *; / = no result shown.

SMILES	DAX1 inh-1	hgDAF12 agonist	hcDAF-12 act	DAX1 inh-2	ssDAF12 agonist
Cc1cc(O)c(C2=Nc3ccccc3SC(c3ccc(Cl)cc3)C2)c(=O)o1 (stereo unspecified)	2	6	6.1*	0	0
Cc1cc(C(=O)O/N=C(\N)c2ccncc2)ccc1[N+](=O)[O-]	4.4*	5	-1	1	-1
CSc1nc(C)c(C(=O)C[n+]2ccc(C)cc2)cc1C#N	1	-1	-1	0	-1
Cc1cnc(C(=O)OC(C(=O)c2c[nH]c3ccccc23)c2ccccc2)cn1 (stereo unspecified)	0	0	1	2	0.9*
CC(C)(C)N(NC(=O)Nc1ccccc1)C(=O)c1ccccc1Cl	6.3*	0	0	0	-1
COC(=O)c1ccc(C(=O)NC(=S)Nc2nc3c(s2)CCCC3)cc1	-2	5	6.2*	0	0
Cc1cc(Cl)ccc1OCCCC(=O)NO	0	12*	-2	-1	-1
CC(=O)Nc1cccc(-c2cc3c(c4c2ccn4C)C2CCC3O2)c1 (stereo unspecified)	/	-1	2	-1	-2
CCOC(=O)N1CCN(C(=O)C[C@H]2C[C@@]3(C(=O)OC)C(=C[C@H](COCc4ccccc4)O[C@@H]3C)N(CCC3=CCCCC3)C2=O)CC1	/	-3	-1	-1	-2
c1ccc2c(c1)c1cccc3ccc4cccc2c4c31	0	-4	-2	0	0
CCSc1nnc(NC(=O)c2ccccc2C)s1	4	13*	2	4.4*	-1
O=C(Nc1ccccc1)c1ccc(-c2ccc([N+](=O)[O-])cc2)o1	1	4	0	0	-1
CN(C)c1ccc(/C=C/C(=O)c2ccccc2O)cc1	5.8*	11*	1	2	0
S=c1[nH]nc(-c2cc(-c3ccco3)[nH]n2)n1-c1ccccc1Cl	2	1	-1	0	0
Cc1nnc(SCC(=O)NCCC2=CCCCC2)[nH]c1=O	1	2	-1	1	0
Cc1ccc(C(=O)CCC(=O)Nc2ccccc2F)cc1	3	3	1	0	1.0*
C/C(=N\O)C(C)(C)Nc1cccc(F)c1	5.2*	0	0	1	-1
Cc1cc(C(=O)Cn2nc(C(=O)O)c3ccccc3c2=O)c(C)n1C1CC1	1	0	-1	1	-2
COc1ccc2[nH]c(-c3ccccc3)cc2c1	4.2*	9	6.1*	2	0
COc1ccc(N=Nc2nc3cc(Br)c(Br)cc3n2C)c(OC)c1	-1	0	1	0	1.6*
COC(=O)[C@]12C[C@H](CC(=O)NCc3cccc(C(F)(F)F)c3)C(=O)N(Cc3ccco3)C1=C[C@H](C1CCCC1)O[C@@H]2C	/	-3	-3	-2	0
Cc1noc(C)c1COC(=O)c1cc2c(C)nn(-c3ccc(F)cc3)c2s1	1	2	-1	0	-1
CCCCOc1ccc(/C=C/C2=CC(C)(C)NC(=S)N2)cc1OCC	-1	-2	-2	0	-1
Cc1noc(N)c1C(=O)Nc1ccc(C(C)(C)C)cc1	3	13*	1	2	0
CCCN(CCC)CCCNC(=O)c1cc2c(=O)n(CC)c3ccccc3c2s1	7.3*	0	1	2	-1
SMILES	DAX1 inh-1	hgDAF12 agonist	hcDAF-12 act	DAX1 inh-2	ssDAF12 agonist
CCn1c(SCC(=O)N2CC(C)OC(C)C2)nc2c([nH]c3ccccc32)c1=O (stereo unspecified)	1	1	6.5*	0	0
CC(=O)COC(=O)C1CCN(S(=O)(=O)c2cc([N+](=O)[O-])ccc2Cl)CC1	4.3*	0	1	0	-1
COc1ccc(-c2ccc3sc4ccccc4c(=O)c3c2)cn1	2	10*	2	1	-1
CNC(=S)NNC(=O)c1oc2nc(-c3ccccc3)cc(C)c2c1N	2	1	6.1*	1	0
Nc1nnc(/C=C/c2ccccc2Cl)s1	1	12*	3	1	-1
Cc1cc(C)c(S(=O)(=O)N(C2=NCCS2)S(=O)(=O)c2c(C)cc(C)cc2C)c(C)c1	1	2	-1	-1	-1
Cc1nc(-c2ccc(NC(=O)c3ccco3)cc2)cs1	-5	-5	-4	0	-2
COc1ccc(-n2ncc3c(Nc4cccc(C)c4)ncnc32)cc1	0	3	-1	1	-1
CCNC(=O)Nc1ccc(-n2nc(C)c(C(=O)OCC)c2C)nc1	4.8*	-1	1	0	-1
Cc1ccc(-c2nc3c4ccccc4ccn3c2Cc2ccccc2C(F)(F)F)cc1	/	2	5	1	0.9*
O=C1C=CC(=Nc2ccc3c(c2)Cc2cc(F)ccc2-3)O1	0	13*	4	3	1
COc1ccc2nc(NCc3ccccc3)[nH]c2c1	2	7	2	-1	-2
O=c1oc2ccccc2cc1-c1nc(-c2cccs2)cs1	2	4	6.1*	1	0.9*
CCC(=O)Oc1ccc(C(=O)Nc2ccccc2C(=O)NCC(C)C)cc1	-3	1	0	-1	-2
COc1cc(CNc2ccc3c(c2)CCC3)cc(OC)c1O	0	0	0	1	-1
CC1CC(C)CN(CCCNC(=O)c2ccc3nc(N4CCOCC4)sc3c2)C1 (stereo unspecified)	0	-1	-1	0	-2
c1ccc(-c2csc(Nc3cccnc3)n2)nc1	0	7	0	1	-1
C[C@H]1Cn2cnc(C(=O)Nc3ccccc3)c2C(=O)N1	0	-1	1	-2	-2
Cc1csc(=O)n1CC(=O)OCC(=O)Nc1ccc(Cl)cc1F	-1	0	0	0	-1
CCn1c(C(=O)OC)cc2c1ccn2-c1ccc(F)cc1	2	13*	2	1	0
CCc1ccc2nc(NC(=O)CCCc3cccs3)sc2c1	1	3	1	1	0
COc1ccc(OCC(=O)Nc2ccc(C(=O)Nc3ccccc3C(=O)O)cc2)cc1	0	1	4	0	-1
Cc1nn(-c2ccc(F)cc2)c2sc(C(=O)OCC(=O)N3CCC(C)CC3)cc12	6.3*	1	1	-1	-1
COc1ccc(Nc2nnc(SCC(=O)NC3CCS(=O)(=O)C3)s2)cc1 (stereo unspecified)	1	2	2	3.6*	0
CCCC(=O)Nc1ccc(Oc2ccc(NC(=O)CCC)cc2)cc1	1	-1	0	0	-2
